Reference: patent US20060193821, “Aptamers to the human IL-12 cytokine family and their use as autoimmune disease therapeutics” (published 2006)

target: IL-12 (human, p35/p40 heterodimer) (Homo sapiens, UniProt P29459;P29460 SEQ:57-253,SEQ:23-328); assay: competition; fold specificity for IL-23 over IL-12; 250 nM IL-12, saturation re-analysis of competition data; conditions: G4; XNA; deoxy A and G, 2'-OMe C and U
Procedure: Several of the minimized constructs from the dRmY Selection 2 were also assayed in a competition format in which cold aptamer was titrated and competed away trace ³²P ATP labeled aptamer In the competition assay, the [IL-23] was held constant, the [trace labeled aptamer] was held constant, and the [unlabeled aptamer] was varied. The KD was calculated by fitting the following equation to the data: Fraction aptamer bound=amplitude*([aptamer]/(KD+[aptamer]))+background binding.
The competitive binding data was re-analyzed in a saturation binding experiment where the concentration of ligand (aptamer) was varied and the concentration of receptor ([…]) was held constant and the [bound aptamer] was plotted versus the [total input aptamer].

Sequence of IL-12 (human, p35/p40 heterodimer) (P29459 23-219, chain 1 of 2): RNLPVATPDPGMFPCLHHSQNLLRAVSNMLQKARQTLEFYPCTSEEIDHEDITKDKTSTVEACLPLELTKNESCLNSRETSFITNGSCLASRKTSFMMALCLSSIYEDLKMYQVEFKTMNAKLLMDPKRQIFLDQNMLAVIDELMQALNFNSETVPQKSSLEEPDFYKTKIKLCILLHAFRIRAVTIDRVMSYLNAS
Sequence of IL-12 (human, p35/p40 heterodimer) (P29460 23-328, chain 2 of 2): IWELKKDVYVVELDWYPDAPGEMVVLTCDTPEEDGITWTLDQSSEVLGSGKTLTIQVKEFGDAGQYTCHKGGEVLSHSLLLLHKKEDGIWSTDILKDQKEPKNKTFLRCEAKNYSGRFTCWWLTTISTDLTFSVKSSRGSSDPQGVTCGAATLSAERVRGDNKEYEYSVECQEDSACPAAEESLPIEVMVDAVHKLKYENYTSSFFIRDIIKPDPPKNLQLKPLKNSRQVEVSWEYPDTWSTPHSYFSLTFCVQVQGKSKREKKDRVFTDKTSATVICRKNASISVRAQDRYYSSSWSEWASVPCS

Sequence | binding signal [fold]
ACAGGCAAGUAAUUGGGGAGUGCGGGCGGGGUGU | 33
